Inconclusive results are not listed. Where a call stands in place of a potency, no number is given. Activity calls are given as the source filed them. Calls follow the shape of the dose curve; as a rule, active = well fitted inhibition curve with a large enough effect; inconclusive = small, poorly fitted or top-dose-only effect; inactive = flat fitted curve, though single readings scatter.
target: Calcium and integrin-binding protein 1 (Homo sapiens) (UniProt Q99828); assay: Primary qHTS for Identification of Calcium Integrin Binding Protein 1 (CIB1) Competitor (AID 1508620); conditions: CIB1-GST / FITC-alphaIIb peptide fluorescence polarization; series mostly up to 114 µM;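 also: GST tagged CIB1 binding a fluorescein labelled alphaIIb integrin peptide tracer; top concentration of the series differs between compounds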
Sequence (Q99828 whole entry, looked up): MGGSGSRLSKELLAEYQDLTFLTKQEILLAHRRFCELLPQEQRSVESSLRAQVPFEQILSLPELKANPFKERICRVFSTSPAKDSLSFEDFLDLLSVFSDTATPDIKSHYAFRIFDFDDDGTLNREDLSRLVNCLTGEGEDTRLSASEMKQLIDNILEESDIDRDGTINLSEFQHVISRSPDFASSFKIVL
Outline: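 CIB1-GST (1 uM final) and compound incubated 15 min at room temperature before adding FITC-alphaIIb peptide tracer (100 nM final). Competition for binding read by fluorescence polarization (ex 480, em 540) after another 15 min at room temperature.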

| SMILES | Potency |
| --- | --- |
| COc1ccccc1N1C(=O)c2ccccc2C1=O | inactive |
| Cc1cc(C)nc(NC(=S)N2CCN(c3nsc4ccccc34)CC2)c1 | inactive |
| O=S1(=O)N=C(OCc2ccccc2)c2ccccc21 | inactive |
| COc1cccc(C2C(C#N)=C(NC(=O)CCc3ccccc3)Oc3ccc4ccccc4c32)c1 (centres undefined) | inactive |
| CC(=O)c1c(C)[nH]c(C(=O)Nc2ccc(OCCCN(C)C)c(S(=O)(=O)Nc3ccc(Br)cc3)c2)c1C | inactive |
| COc1cccc(C2c3c(ncn(-c4ccc(NC(C)=O)cc4)c3=N)Oc3ccc4ccccc4c32)c1 (centres undefined) | inactive |
| O=S(=O)(c1ccc2c(c1)OCCO2)N1CCN(S(=O)(=O)c2ccc3nc(Cl)c(Cl)nc3c2)CC1 | inactive |
| Cc1ccc(-c2nnc(NC(=O)Nc3ccc4ccccc4c3)s2)cc1 | inactive |
| COc1cc(O)c(C(CC(=O)N2CCC(c3ccccc3)CC2)c2ccc3c(c2)OCO3)c(OC)c1 (centres undefined) | inactive |
| CC(=O)Nc1sc2c(c1-c1ccc(F)cc1)CCNC2 | inactive |
| Cc1cc(NC(=O)Nc2nnc(C3CCCCC3)s2)ccc1Cl | inactive |
| O=C1c2ccccc2C(=O)N1c1cccc2ncccc12 | inactive |
| Cc1ccnc(NC(=S)N2CCN(c3cccc(C(F)(F)F)n3)CC2)c1 | inactive |
| N#Cc1ccccc1CCc1nc2ncc(Br)cc2[nH]1 | inactive |
| O=S(=O)(Nc1cccc2cccnc12)c1ccccc1 | inactive |
| Cn1c2cc(C#N)sc2c2cnn(Cc3ccccc3F)c(=O)c21 | inactive |
| Cc1ccc(C(=O)Oc2ccc(-c3nc4ccccc4[nH]3)cc2)cc1Br | inactive |
| CC(C)N1CCc2c(-c3nc4ccccc4s3)csc2C1 | inactive |
| Cc1ccsc1CN(C)c1ncnc2ccc(-c3ccoc3C)cc12 | inactive |
| CCCCN(C)C(=O)Cn1nc(-c2ccccc2C)ccc1=O | inactive |

| SMILES | Potency |
| --- | --- |
| COc1ccc(NC(=O)c2cnn3c(C)cc(C)nc23)cc1 | inactive |
| O=C(NCc1nnc(-c2cc3ccccc3[nH]2)s1)c1ccccc1 | inactive |
| O=C(O)c1ccc(S(=O)(=O)N[C@H](Cc2ccc(O)cc2)C(=O)O)cc1 | inactive |
| Cc1cc(C)nc(NC(=S)N2CC3CN(c4ccc(Cl)cc4C(F)(F)F)CC3C2)c1 (centres undefined) | inactive |
| O=C(Nc1ncc(Cc2ccc(C(F)(F)F)cc2)s1)c1ccc(-c2cccnc2)o1 | inactive |
| Cc1cc(C)n2ncc(C(=O)Nc3ccc(C(F)(F)F)cc3)c2n1 | inactive |
| NC(=O)C1CCN(c2nc(-c3ccccc3F)cs2)CC1 | inactive |
| COc1cc2nc(Nc3ccccc3)nc(NC3CC3)c2cc1OC | inactive |
| Cc1cc2c(s1)c1cnn(Cc3ccc(C)c(F)c3F)c(=O)c1n2C | inactive |
| Cc1ccc(OCCn2c(CCNC(=O)c3cccc4ccccc34)nc3ccccc32)cc1 | inactive |
| Cc1cnc(-c2ccccc2C(C)C)nc1N(C)Cc1ccc(-c2cccnc2)cc1 | inactive |
| Fc1ccc(-c2c(P(=S)(c3ccccc3)c3ccccc3)n3ccccc3[n+]2C/C=C/c2ccccc2)cc1 | inactive |
| CCN(CC)C(=O)COC(=O)c1ccc(S(C)(=O)=O)c([N+](=O)[O-])c1 | inactive |
| O=C(CNC(=O)c1ccc(Cl)cc1)OC(C(=O)Nc1cc(C(F)(F)F)ccc1Cl)c1ccccc1 (centres undefined) | inactive |
| O=C(CN1C(=O)N/C(=C\c2cccn2-c2cccc(C(=O)O)c2)C1=O)Nc1ccc(F)cc1 | inactive |
| O=C1N/C(=C\c2ccco2)C(=O)N1Cc1ccc(F)cc1 | inactive |
| COc1ccc(C2Nc3ccccc3C(=O)N2Cc2cccnc2)cc1COc1c(C)cccc1C (centres undefined) | inactive |
| Cc1cc(C)n2ncc(C(=O)Nc3ccncc3)c2n1 | inactive |
| N#Cc1c(-c2ccc(OCCOCCOCCNC(=O)CCCC[C@@H]3SC[C@@H]4NC(=O)N[C@@H]43)cc2)no[n+]1[O-] | inactive |

Reference: PubChem BioAssay (NCATS)
